From PubChem BioAssay AID1053122 (Broad Institute, 2014)
Measured potencies and affinities stand elsewhere. A number with no mark means an inactive call.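 The calls were made as follows: active = CTGF level falls with dose and the fitted half-maximal dose is at most twice the top valid dose; inconclusive = flat fit with 30 to 70% drop, or a poor fit; inactive = the rest.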

Assay: CTGF mRNA reduction in DLD1 cells – cell-based, DLD1 colon cancer, RT-qPCR, cherry-pick, dose response (AID 1053122)
Conditions: DLD1 CTGF mRNA (YAP1 pathway), 24 h; series mostly up to 26 µM; CTGF expression fold change (lower = inhibition): at the top concentration

SMILES	CTGF expression fold change (lower = inhibition)
CCS(=O)(=O)Nc1ccc2c(c1)C(=O)N(C)[C@H]1CC[C@H](CC(=O)N3CCN(C)CC3)O[C@H]1CO2	0.968 unspecified
COCC(=O)N1CC(=O)N2[C@H](CO)[C@@H](c3ccc(C#CC4CC4)cc3)[C@H]2C1	0.97 unspecified
C[C@@H]1CN([C@@H](C)CO)C(=O)c2cc(C#Cc3ccccc3)cnc2O[C@@H]1CN(C)C(=O)c1ccccc1	0.83 unspecified
COc1ccccc1C#Cc1ccc([C@H]2[C@H](CO)N3CCCCN(C(=O)C4CCC4)C[C@@H]23)cc1	0.394 unspecified
CC(C)(C)[S@](=O)N1Cc2cc(C(=O)NCc3ccccn3)nc(-c3cccc(-c4ccccc4F)c3)c2[C@@H]1CCO	0.92 unspecified
CN1C(=O)c2cc(NS(=O)(=O)c3ccccc3F)ccc2OC[C@@H]2O[C@@H](CC(=O)NC3Cc4ccccc4C3)CC[C@@H]21	1.2 unspecified
C[C@@H]1CN([C@@H](C)CO)C(=O)Cc2cc(NC(=O)C3CCCCC3)ccc2O[C@@H]1CN(C)Cc1ccc(Cl)c(Cl)c1	0.922 unspecified [at 23.5 µM]
CCCC#Cc1ccc([C@@H]2[C@@H](C#N)N(C(=O)CN3CCOCC3)[C@H]2CO)cc1	1.05 unspecified [at 23.5 µM]
